Assay results published in PubChem BioAssay AID2284153 (EPA ToxCast).
The source made the active and inactive calls. Rule for the calls: active = hit-call score of the fitted dose curve at least 0.9, where 1 is the maximum; inactive = score below 0.9.

These molecules were tested against Muscarinic acetylcholine receptor M1 (Homo sapiens) (UniProt P11229) (assay: ERF_FR_GPCR_hCHRM1: Eurofins (ERF) G Protein-Coupled Receptor (GPCR) Radioligand Binding LeadHunter Assay for human Muscarinic Acetylcholine Receptor M1 Antagonism, conducted at France lab site).
Sequence of Muscarinic acetylcholine receptor M1 (Homo sapiens) (P11229 whole entry, looked up): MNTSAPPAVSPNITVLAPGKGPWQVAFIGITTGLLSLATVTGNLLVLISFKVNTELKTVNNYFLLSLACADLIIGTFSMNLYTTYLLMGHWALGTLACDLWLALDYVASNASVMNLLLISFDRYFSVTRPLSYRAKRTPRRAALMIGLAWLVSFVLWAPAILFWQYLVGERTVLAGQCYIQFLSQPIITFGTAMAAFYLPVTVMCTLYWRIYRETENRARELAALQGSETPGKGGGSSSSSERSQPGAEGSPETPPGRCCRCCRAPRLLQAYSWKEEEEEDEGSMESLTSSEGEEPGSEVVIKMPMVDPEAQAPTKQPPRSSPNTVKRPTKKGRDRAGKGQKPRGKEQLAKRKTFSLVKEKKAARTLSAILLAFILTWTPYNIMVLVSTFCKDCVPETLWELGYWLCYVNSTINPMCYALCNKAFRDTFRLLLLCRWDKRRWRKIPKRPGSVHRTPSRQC
Experimental: ERF_FR_GPCR_hCHRM1 is a biochemical, single-readout assay that uses extracted gene-proteins in a cell-free assay. Measurements were taken 1 hour after chemical dosing in a 96-well plate. See M1 Human Acetylcholine (Muscarinic) GPCR Binding (Antagonist Radioligand) Assay, Cerep.ERF_FR_GPCR_hCHRM1 is an assay component calculated from the ERF_FR_GPCR_hCHRM1 assay. It is designed to measure radioligand binding using a type of binding reporter as detected by scintillation counting with radiometry technology.Data from the assay component ERF_FR_GPCR_hCHRM1 was analyzed at the assay endpoint, ERF_FR_GPCR_hCHRM1, in the positive analysis fitting direction relative to DMSO as the negative control and baseline of activity. Using a type of binding reporter, loss-of-signal activity can be used to understand changes in binding as they relate to gene CHRM1. To generalize the intended target to other relatable targets, this assay endpoint is annotated to the gpcr intended target family, where the subfamily is acetylcholine (Muscarinic).
Human cells are incubated for 60 minutes at room temprature with [3H]pirenzepine ligand (2 nM) and pirenzepine as control inhibitor.Test Sample Requirements: Minimum for 1) Screen: 60 ul of 10 mM stock -OR- 1 mg (pre-weighed) for 10 uM final testing. 2) Dose Response: 90 ul of 10 mM stock -OR- 1 mg (pre-weighed) for a top concentration at 10 uM.
With `O=C(/C=C/c1ccc(O)cc1)CC(=O)/C=C/c1ccc(O)cc1` the AC50 was 5 µM (active).
